Our source for the growth values is PubChem BioAssay (NCI).

About 83,000 compounds went through this panel and 20% of them were active in at least one assay; those are over-represented in the sample as a whole.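 Percent growth is the endpoint: 0 to 100 indicates growth inhibition (40 means 60% inhibition), 0 means no net growth, and negative values indicate cell death.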 Active and inactive are the calls of the source. How the source made its calls: active means growth percent below 10; inactive means the rest.

In the assay the test system is HL-60(TB) leukemia. The assay can be described thus: NCI-60 one-dose screen, 48 h (100 = growth as untreated, 0 = no growth, -100 = all killed). Conditions: 10 µM unless noted.
As for `COc1cc2c(=O)n(CCCN(C)C)c3c4cc[nH]c4ncc3c2cc1OC`, the growth is 75.3% (inactive). On to `CCCc1c(CC)c(=N)c2ccccc2n1C`, for which the growth was 32.7% (inactive). Regarding `COc1ccc([C@H]2c3[nH]c4ccccc4c3C[C@H]3C(=O)N(CCCCCCC(=O)NO)CC(=O)N23)cc1`, the growth was 5.31% (active). Consider `NC(=S)N/N=C(\c1ccc(Cl)cc1)C1CC1`, for which the growth is 75.7% (inactive). Under `Nc1[nH]c(=S)nc2oc(-c3ccccc3)c(-c3ccccc3)c12` stands 90.5% (inactive); under `CC1CCN(C(=O)CSc2nc3sc4c(c3c(=O)[nH]2)CCCC4)CC1`, 102% (inactive). With `COc1cc(NC(=O)SC2=NCCS2)cc(OC)c1` the figure was 90.5% (inactive); with `COc1cc(OC)c2cc(C(=O)c3ccc(C#N)cc3)c(=O)oc2c1`, 97.4% (inactive).

As for `CCN(CC)Cc1cc(Nc2c3ccccc3nc3cc(Cl)ccc23)ccc1O`, the growth was -37.5% (active). With `Clc1nccc2c(-c3csc(-c4c[nH]c5ccc(Br)cc45)n3)c[nH]c12` the figure was 9.77% (active).

Take `C#CCOC(=O)Nc1ccccc1`: the growth is 99.7% (inactive). In the case of `Cc1ccc(-c2nc3nc(-c4ccccc4)nc(N4CCCN(S(C)(=O)=O)CC4)c3o2)cc1`, the growth was 99.6% (inactive). Consider `COc1ccc(CCN2COc3c([C@@H](C)CCC=C(C)C)ccc(C)c3C2)cc1OC`, for which the growth was 29.1% (inactive). For `CCN(CC)S(=O)(=O)c1ccc(S(=O)(=O)N2CCC[C@@H](C(=O)N3CCN(C(=O)OC(C)(C)C)CC3)C2)cc1`, the growth is 70.5% (inactive). Under `CCOc1cccc(/C=N/NC(=O)Cc2ccc(Nc3ccnc(C(F)(F)F)c3)cc2)c1O` stands 73.1% (inactive); under `COc1ccc2c(CCCCC(c3ccccc3)c3ccccc3)c3[n+](cc2c1OC)CCc1cc2c(cc1-3)OCO2`, -35.5% (active). With `Cc1[nH]c(-c2cc(N)ccc2Cl)c2c1C(=O)CCCC2` the figure was -14.4% (active). Under `NC(=O)[C@@H]1Cc2ccccc2CN1C(=O)c1ccc2c(c1)Cc1ccccc1-2` stands 72.2% (inactive); under `OC1CSSC1Cn1cnc2c(Nc3ccc(OCc4cccc(F)c4)c(Cl)c3)ncnc21` (stereo not given), -29.3% (active). For the compound `NC(=O)Nc1ccc(-n2cnc3cc(-c4ccc(O)cc4)ccc32)cc1`, the growth was 95.4% (inactive). Under `Cc1ccc(-c2nc(C(Cl)Cl)nc3cc(C)nn23)cc1` stands -1.36% (active). Under `Oc1ccc(Br)cc1/C=N/NC(=S)NC12CC3CC(CC(C3)C1)C2` stands -25.8% (active); under `CCN(CC)CCOc1ccc2c(c1O)C(=O)c1ccccc1C2=O`, 71.4% (inactive). Under `Clc1ncnc2nc[nH]c12` stands 101% (inactive); under `O=C(c1ccc(-c2ccccc2)cc1)c1ccc([N+](=O)[O-])cc1`, 129% (inactive); under `COC(=O)c1c(C)[nH]c(/C=C2\N=C(c3ccc[nH]3)C=C2OC)c1C`, 4.25% (active). Turning to `COC(=O)c1ccc(=O)oc1`, the growth was 96.2% (inactive). With `Nc1ccc(-c2ccc(N)c(S(=O)(=O)O)c2)cc1S(=O)(=O)O` the figure was 91.4% (inactive); with `CN1C(=O)N(C)C2C1NN=c1s/c(=C\c3ccccc3)c(=O)n12` (stereo not given), 16.9% (inactive); with `CCc1cc(Cl)c(OC)c(C(=O)NCC2CCCN2CC)c1O` (stereo not given), 84.6% (inactive). With `O=c1ccc2nc(-c3ccccc3)nn(-c3ccccc3)c-2c1` the figure was -45.5% (active); with `c1cc(-c2nnc(SSc3ncnc4nc[nH]c34)o2)ccn1`, 18% (inactive). Consider `C#Cc1cccc(NC(=O)c2ccc(NC(=O)C=C)cc2)c1`, for which the growth was 80.6% [8.25 µM] (inactive). Regarding `COC(=O)c1ccc(NC(=O)c2ccc(-c3cccc([N+](=O)[O-])c3)o2)cc1`, the growth was 101% (inactive).

Consider `O=C(Cc1ccc(F)cc1)c1ccccc1`, for which the growth was 108% (inactive). Take `COC(=O)[C@@H](C)CNS(=O)(=O)N(c1cc(C(F)(F)F)cc(C(F)(F)F)c1)C1CCN(Cc2ccc(F)cc2)CC1`: the growth was 31.3% (inactive). For `CC(Br)C(OC(=O)c1ccccc1Cl)c1cc2c(cc1Br)OCO2` (stereo not given), the growth was 103% (inactive). As to `NC(=O)NCCCC(N)C(=O)O` (stereo not given), the growth is 105% (inactive). For the compound `COc1ccc(-c2cn(-c3cccc(C(=O)/C=C/c4cc(OC)c(OC)c(OC)c4)c3)c(=O)[nH]2)cc1`, the growth is 5.72% (active). With `CCOc1ccc(Br)cc1/C=C(\C#N)c1ccc([N+](=O)[O-])cc1` the figure was 91.6% (inactive).
